# According to the supplement of paper PMC10338343:
# ± gives the standard deviation. Over roughly 8,200 sequences, “pre-steady-state target cleavage rate” has its median near 0.024; the highest 2% begin near 1.3. The entries come from a sample that favours the highest values as a whole.
# Tested on: MIWI (PIWIL1) piRISC loaded with L1MC piRNA (30 nt)
# Assay: pre-steady-state target cleavage rate (min^-1); MIWI and MILI are mouse PIWI proteins and EfPiwi is from a freshwater sponge; tags in brackets are library labels; higher = faster piRNA-guided slicing of the target
# Settings: guide: L1MC piRNA 5'p-UAACUAAAUACUAUGCAAGCUGUAGGUCCU
# Experimental: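 Cleave-'n-Seq: a library of target RNAs (target site embedded in constant flanks, ACAGCATTCCGCGTTAGTGATATCCG... 5' flank; DNA-blocked outside the site) at 0.1 nM was incubated with 1 nM active mouse MILI or MIWI piRISC (synthetic 5'-monophosphorylated piRNA guide) with or without 500 nM mouse GTSF1 at 33 °C for 1 min to 16 h. Uncleaved targets were sequenced and normalised to non-target controls, and the pooled three trials were fitted to a burst-and-steady-state model to give the pre-steady-state cleavage rate (min^-1; k3 is constrained to at most 1e-4). Sequence is the target site only; target names encode pairing extent (gX:gY) and contiguous / 1-mismatch / 2-mismatch / bulge geometry. Fits with R² ≤ 0 are excluded.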
# [1] = auxiliary factor: 500 nM mouse GTSF1
# [2] = auxiliary factor: none (no GTSF1)
Sequence,pre-steady-state target cleavage rate [1],pre-steady-state target cleavage rate [2]
UCCUCCUACAGCUUACAUAGUAUUUAGUUA,1.14 ± 0.031,0.0275 ± 0.0041
AGGACCUACAGCUUGCAUAGUAUUAUCUAA,0.404 ± 0.066,
UCCUGGAUCAGGAAGCAUAGUAUUUAGUUA,0.00993 ± 0.0028,
AGGAUCCUACAGCUUGCAUAGUAUUUAGUUA,1.4 ± 0.068,0.118 ± 0.023
GGGACCUACAGCUUGCAUAGUAUUUAGUUA,1.32 ± 0.097,0.113 ± 0.025
UCCUGGAUGAGCUUGCUUAGUAUUUACUUA,0.254 ± 0.042,0.0202 ± 0.005
UCGACCUACUGCUUGCUUAGUAUUUAGUUA,1.52 ± 0.061,0.031 ± 0.0067
UCCUGGAUGAGGUUGCAUAGUAUUUAGUUA,0.274 ± 0.022,0.00581 ± 0.0018
AGGUCGUACAGCUUGCAUAGUAUUUAGUUA,1.44 ± 0.065,0.0817 ± 0.012
UCGAACCUACAGCUUGCAUAGUAUUUAGUUA,1.37 ± 0.046,0.0781 ± 0.016
UCCACCUACAGCAUGCAUAGUAUUUAGAUA,0.423 ± 0.045,0.00605 ± 0.0027
AGGACCAACAGCAUGCAUAGUAUUUAGUUA,1.39 ± 0.048,0.0703 ± 0.016
UCCUGCACAGCUUGCAUAGUAUUUAGUUA,1.34 ± 0.073,0.0804 ± 0.018
AGGACCAACAGCUAGCAUAGUAUUUAGUUA,1.08 ± 0.052,0.038 ± 0.01
UGGACCUACAGCUAGCAUAGUAUUUAGUAA,1.08 ± 0.065,0.016 ± 0.0033
UCGACCUACAGCUUGCAUAGUAUUUAGUUU [g2:g28:cont:t1U],1.75 ± 0.067,0.158 ± 0.033
UGGACCUACACGUUGCAUAGUAUUUAGUAA,0.575 ± 0.039,0.00987 ± 0.0024
UGGACCUACAGCAAGCAUAGUAUUUAGUUA,1.34 ± 0.1,0.00929 ± 0.0027
UCCUGGAUGUCCUUGCAUAGUAUAUUGUUA,0.00947 ± 0.0039,
UCCUGCUACAGCUUGCAUACAAUUUAGUAA,0.0165 ± 0.008,
UGGACCUACAGCUUGCUAAGUAUUUAGUUA,0.2 ± 0.022,0.00384 ± 0.002
UCCUCGCUACAGCUUGCAUAGUAUUUAGUUA,0.831 ± 0.05,0.0517 ± 0.0088
UCGACCUACAGCUUGGUUAGUAUUUUCAAA,0.0241 ± 0.0089,
UCCACCUACAGCGUGCAUAGUAUUUAGUUA,1.06 ± 0.04,0.0325 ± 0.0056
UCCUCCUCAGCUUGCAUAGUAUUUAGUUA,1.05 ± 0.027,0.0482 ± 0.009
UCCUGGUACUGCAUGCAUAGUAUUUAGUUA,0.556 ± 0.045,0.00786 ± 0.0024

Sequence,pre-steady-state target cleavage rate [1],pre-steady-state target cleavage rate [2]
UCCACCUACAGCUUGCAUAGUUUUUACUUA,0.173 ± 0.03,0.0106 ± 0.0026
UGGACCUACAGCCUUGCAUAGUAUUUAGUUA,1.21 ± 0.081,0.0496 ± 0.0085
UGCACCAACAGCUUGCAUAGUAUUUAGUUA,1.23 ± 0.056,0.0613 ± 0.0098
UCCUCCUAACAGCUUGCAUAGUAUUUAGUUA,0.591 ± 0.025,0.0508 ± 0.0092
UCCUGCAUCAGCUUGCAUAGUAUUUAGUUA,1.2 ± 0.066,0.0666 ± 0.014
UCCUGGAUCAGCUUGCAUAGAAUUUAGUUA,0.258 ± 0.028,0.0291 ± 0.0088
AGGACCUACAGCUUGCAUAGUAUUUAGUUA [g2:g30:cont:t1A],1.35 ± 0.057,0.0941 ± 0.015
UCGACGUACAGCUUGCAUAGUAUUUAGUAA,1.01 ± 0.062,0.0599 ± 0.011
UCCACCUACAGCUUGUAUAGUAUUUAGUUA,1.18 ± 0.048,0.0524 ± 0.0091
UCGACCUACAGCUUGCAUUGUAUUUACUUA,0.49 ± 0.028,0.0226 ± 0.0052
UCCACCAACAGCUUGCUUAGUAUUUAGUUA,1.31 ± 0.061,0.026 ± 0.0061
UCCUCCUUCAGCUUGCAUAGUAUUUAGUUA,1.23 ± 0.036,0.0537 ± 0.0085
UGGACGUACAGCUUGCAUAGUAUUUUGUUA,0.75 ± 0.055,0.052 ± 0.009
UGGAGGAACAGCUUGCAUAGUAUUUAGAAA,0.364 ± 0.037,0.00934 ± 0.004
UCGACCAACAGCUUGCUUAGUAUUUAGUUA,1.47 ± 0.05,0.0416 ± 0.0081
UGGACCUACAGCUUGCAUAGUAUUUCAGUUA,0.468 ± 0.06,0.0318 ± 0.0065
UCCACCUACAGCUUGCAUAGUAUUUAGUUUA,0.907 ± 0.047,0.0632 ± 0.014
UCGACCUUCAGCUUGCUUAGUAUUUAGUUA,1.33 ± 0.05,0.0363 ± 0.0088
UCCAGGUACAGCUUGCAUAGUAUUUAGUUA,1.09 ± 0.04,0.0764 ± 0.011
UCCUGGAUGUGCUUGCAUAGUAUUUAGAUA,0.118 ± 0.023,0.0188 ± 0.0067
UCGCACCUACAGCUUGCAUAGUAUUUAGUUA,1.06 ± 0.13,0.0648 ± 0.015
UCGACAUACAGCUUGCAUAGUAUUUAGUUA,1.38 ± 0.043,0.071 ± 0.012
UAGACCUACAGCUUGCAUAGUAUUUAGUUA,1.31 ± 0.043,0.0672 ± 0.011
AGGACCUACAGCUUGGAUAGUAUUUAGAUA,0.527 ± 0.057,0.0218 ± 0.0053
UGGACCUACACUUGCAUAGUAUUUAGUUA,1.33 ± 0.082,0.045 ± 0.0091
UCCUGGAUCAGCUUGUAUAGUAUUUAGUUA,1.64 ± 0.1,0.0468 ± 0.012

Sequence,pre-steady-state target cleavage rate [1],pre-steady-state target cleavage rate [2]
AGGAGCUACAGCUUGCAUAGUAUUUAGUAA,1.02 ± 0.092,0.0616 ± 0.012
AGGUACCUACAGCUUGCAUAGUAUUUAGUUA,1.35 ± 0.21,0.481 ± 0.15
UCCUGGUACAGCUUGCCAUAGUAUUUAGUUA,0.0951 ± 0.024,
AGGACCUACUGCUUGCAAAGUAUUUAGUUA,1.11 ± 0.057,0.0455 ± 0.0095
UCGACCUACAGCUUGCAUAGUAUUUAGUUC [g2:g28:cont:t1C],1.22 ± 0.045,0.0714 ± 0.013
AGGACCUACAGGAUGCAUAGUAUUUAGUUA,1.06 ± 0.092,0.023 ± 0.0047
UCGACCAACAGGUUGCAUAGUAUUUAGUUA,1.16 ± 0.049,0.0326 ± 0.006
UGGACGUUCAGCUUGCAUAGUAUUUAGUUA,1.37 ± 0.052,0.0691 ± 0.012
UCCUCCUUCAGCUUGGAUAGUAUUUAGUUA,1.19 ± 0.041,0.0358 ± 0.0057
UCGACCUACAGCUUGCAUAGUAUUAUAGUUA,1.32 ± 0.076,0.0387 ± 0.007
UCCUGCUACAGCUUGCAUAGUAUUUAGUUA [g2:g25:cont:t1A],0.864 ± 0.042,0.0585 ± 0.01
AGGACGUAGAGCUUGCAUAGUAUUUAGUUA,1.17 ± 0.072,0.047 ± 0.0083
UGGACCUACACCUUGCAUAGUAUAUAGUUA,0.523 ± 0.041,0.0327 ± 0.007
UCCUGGAUGUGCUUGCAUAGUAUUUUGAAA,0.0177 ± 0.0092,0.00406 ± 0.0024
UCGACCUACAGCUUGUCAUAGUAUUUAGUUA,0.742 ± 0.083,0.00458 ± 0.0029
UGGAGCUACAGCUUGCAUUGUAUUUAGUUA,0.934 ± 0.038,0.0337 ± 0.0068
UCCUGCUACAGCUUGCAUAUAUUUAGUUA,0.408 ± 0.045,0.00397 ± 0.0033
UCCUCCUUCAGCUUGCUUAGUAUUUAGUUA,1.31 ± 0.054,0.0243 ± 0.0053
UCCUCCUACCGCUUGCAUAGUAUUUAGUUA,1.34 ± 0.062,0.0565 ± 0.0099
AGGAGCAACAGCUUGCAUAGUAUUUAGUUA,1.67 ± 0.069,0.0907 ± 0.016
AGCACCUACAGCUUGCAUAGUAUUUAGUUA,1.19 ± 0.16,0.246 ± 0.073
UCCUGGAUCAGCUAGCAUAGUAUUUAGAUA,0.226 ± 0.026,0.00546 ± 0.0022
UCCUGCUACAGCUUGCAAAGUAUUUAGAAA,0.319 ± 0.043,0.00338 ± 0.0032
UCCACCAACAGCUUGCAUAGUAUUUAGUAA,0.644 ± 0.039,0.0342 ± 0.0071
